Measurements: PubChem BioAssay AID904 (National Center for Advancing Translational Sciences (NCATS), 2007)
Among all 55,000 compounds or so, about 530 (0.96%) were called active. Roughly 7% stayed inconclusive and do not appear here. The sample as a whole holds a higher share of actives than the screen did. A number with no mark means an inactive call. Calls come from the whole dose curve; as a rule, active = well fitted cell-killing curve with a large enough effect; inconclusive = small, poorly fitted or top-dose-only effect; inactive = no such curve, though single readings can be large or run the other way.

experiment: qHTS Screen for Compounds that Selectively Target Cancer Cells with p53 Mutations: Cytotoxicity of p53 Null Cells at the Nonpermissive Temperature; details: H1299 p53-null (neo) cells, 39C, ATPlite viability, 24 h; series mostly up to 46.1 µM; activity, negative = cell killing: at the top concentration; note: nearly all actives have a fitted effect of over 50% in size;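 for activity, negative = cell killing: 0% = DMSO only and -100% = full killing by 100 µM tamoxifen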
How it was run: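 ATP-luminescence viability readout (ATPlite, 20 min RT) after 24 hr compound treatment at 39C of H1299-neo or H1299-p53A138V cells; titration up to 46 uM; normalized to DMSO and 100 uM tamoxifen; Hill-fit AC50.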
Potency is the fitted concentration of half-maximal effect.

Row | Structure (SMILES) | activity, negative = cell killing | Potency
1 | CCCn1ccc2c(OCC(=O)NCc3ccc(F)cc3)cccc2c1=O | -11.4% | 
2 | COc1ccc(-c2cc3ccc(OCc4nn[nH]n4)cc3oc2=O)cc1 |  | 10 µM (active)
3 | O=C(NCCc1ccc(Cl)cc1)c1ccc2nc(CCc3ccccc3)oc2c1 | 0.294% | 
4 | CC1=C(c2ccc(C)cc2)S(=O)(=O)NC1=NCCCN1CCN(c2cc(C)ccc2C)CC1 | -8.74% | 
5 | COc1cccc(CNC(=O)C(=O)NCC(c2cccs2)S(=O)(=O)c2ccccc2)c1 (centres undefined) | -16.5% | 
6 | CCCS(=O)(=O)Nc1cccc(-c2cn3ccsc3n2)c1 | -16.7% | 
7 | O=C(Nc1nc2c(s1)CCCC2)c1ccccc1F |  | 7.94 µM (active)
8 | Cc1c(Cl)cccc1NC(=O)c1noc2c1CCCC2 | -12.7% | 
9 | O=C(Cn1c(=O)nc(-c2ccccc2)c2cc(Cl)ccc21)NCc1ccc(Cl)cc1 | -21.4% | 
10 | CC(NC(=S)Nc1ccccc1)C1COc2ccccc2O1 (centres undefined) | -2.56% | 
11 | CCC(CC)C(=O)N1CCc2cc(OC)c(OC)cc2C1COc1ccc(F)cc1 (centres undefined) | 35.1% | 
12 | CN(Cc1ccccc1)C(=O)COC(=O)c1ccccc1Nc1ccccc1 | -8.55% [at 1.84 µM] | 
13 | O=C(NC1CCN(C(=S)NCc2ccco2)CC1)c1ccc(F)cc1 | 5.38% | 
14 | COc1ccc(CCNC(=O)/C(C#N)=C2\N=C(NC(=O)c3cccs3)c3ccccc32)cc1 | -0.547% | 
15 | COc1ccc(OCCCn2c(C3CC(=O)N(c4ccc(F)cc4)C3)nc3ccccc32)cc1 (centres undefined) | -24.9% | 
16 | COc1cccc(CNC(=O)Cn2c(=O)c3cccn3c3ccc(F)cc32)c1OC | 10.8% | 
17 | CCCCOc1ccc(CN2C(=O)C(=O)c3cc(Br)cc(C)c32)cc1OC |  | 11.2 µM (active)
18 | Cc1ccc(Cl)cc1N1CCN(C(=O)CN2C(=O)COc3ccc(S(=O)(=O)N4CCOCC4)cc32)CC1 | -21.1% | 
19 | Oc1c(C(c2ccc(F)cc2)N2CCN(Cc3ccccc3)CC2)sc2nc(-c3ccco3)nn12 (centres undefined) | 8.44% | 
20 | CC(C)(C)c1ccc(C(=O)NCc2nnc(SCC(=O)N3CCCc4ccccc43)n2-c2ccccc2)cc1 | -3.75% | 

Row | Structure (SMILES) | activity, negative = cell killing | Potency
21 | CCOc1ccc(NC(=O)c2cnn(-c3ccccc3)c2-n2cccc2)cc1 | 59.1% | 
22 | CCSc1ncc(Cl)c(C(=O)Nc2cc(C)ccc2C)n1 | -0.257% | 
23 | Cc1nn(-c2ccccc2)c(Cl)c1/C=C/C(=O)c1ccc(O)cc1 | 23.1% | 
24 | Cc1ccc(OCCSc2nc(-c3cccs3)nc3cc(=O)[nH]n23)cc1Cl | 10.9% | 
25 | COc1ccc(-c2c3c(=O)n(C)c(=O)n(C)c3c3c(C)nc4ccccc4n23)cc1 | -10.8% | 
26 | COc1cc(Nc2nc(-c3ccc(OC)c(OC)c3)nc3ccccc23)cc(OC)c1 |  | 14.1 µM (active)
27 | CCN1CCN(C(=O)C2(NC(=O)Nc3cccc(F)c3)CCCCC2)CC1 | -11.5% | 
28 | CC1CCc2noc(NC(=O)c3ccc([N+](=O)[O-])cc3)c2C1 (centres undefined) | 5.3% | 
29 | COc1cc(CNC(=O)c2cc3n(n2)CCCN(Cc2cccc(F)c2)C3=O)cc(OC)c1OC | -11.9% | 
30 | COc1ccc2oc(=O)c(-c3cn4c(n3)sc3cc(OC)ccc34)cc2c1 | -0.0282% | 
31 | CCn1c2ccccc2c2nnc(N3CCN(c4cc(C)ccc4C)CC3)nc21 | 23.4% | 
32 | Cc1cccc(NC(=S)Nc2ccc3cn[nH]c3c2)c1 | 13% | 
33 | COc1cc(Cl)c(C)cc1NC(=O)COC(=O)c1cc(SC)ccc1Cl | 6.7% | 
34 | CCOC(=O)c1cc2c(=O)n3ccccc3nc2n(CC2CCCO2)c1=NC(=O)c1ccc(C(C)(C)C)cc1 (centres undefined) | 10.4% | 
35 | CCN1C(=O)c2ccccc2Sc2ccc(NC(=O)Cc3ccc(OC)cc3)cc21 | -3.19% | 
36 | CSc1ccccc1NC(=O)CCS(=O)(=O)c1nc(-c2cccs2)cc(C(F)(F)F)n1 | 133% | 
37 | COc1cc(C(=O)Nc2ccc(-n3c(C)nc4ccccc4c3=O)cc2)cc(OC)c1OC | 19% | 
38 | O=C(NCc1ccccc1)c1cccc(NC(=O)N2CCSc3ncccc32)c1 | 4.35% | 
39 | O=C1N(c2ccc(Cl)cc2)C(c2ccc(Cl)cc2)N2CCCN12 (centres undefined) | -0.885% [at 1.84 µM] | 
